Results taken from ChEMBL document CHEMBL3988442, “University of Dundee, Small-Polar-MMV Screening Library” (2021).

Target: AMP-activated protein kinase, AMPK (Homo sapiens) (UniProt P54646+O43741+P54619+Q9UGJ0+Q9Y478+Q13131+Q9UGI9)
Assay: AMP-dependent Kinase enzyme assay. An in vitro enzyme assay that detects ADP turnover that is directly proportional to AMPK activity. This uses naive AMPK that is activated during the assay with MK-8722
Assay type: functional
Parameters: scale not given: direction of the effect not stated beside the values
Conditions: 30 µM

SMILES	Percent Effect [%]
COc1ccc(-c2cc3nc(CCNC(=O)CN(C)C)nn3cn2)cc1	15
CN(C)S(=O)(=O)N1CC[C@]2(O)CCN(c3cc(C#N)ccn3)C[C@@H]2C1	-3.03
NC(=O)C1CCN(c2ccc(C(=O)N3CCc4ccccc43)cn2)C1 (stereo not given)	6.03
CN(C)c1cccc(C(=O)Nc2cnn(Cc3ccccn3)c2)c1	-43.1
NC(=O)NC1CCN(Cc2ccc(Br)c(F)c2)CC1	4.07
c1ccc(CCN2CCN(C3CCOC4(CCOCC4)C3)CC2)cc1 (stereo not given)	-8.46
COCCN1C[C@@H](C(=O)O)[C@H](c2ccccc2C)C1	-1.51
CN1CCCN(c2ccc(F)cc2CNC(=O)c2ccsc2)CC1	5.4
CC(C)Oc1cccc(F)c1C(C(=O)O)N1CCCN(C)CC1 (stereo not given)	3.49
N#Cc1cccc(N2CCCC(CO)(CCOc3ccccc3)C2)n1 (stereo not given)	3.31
Cc1ccc(C(C)N(C)C(=O)c2ccc(=O)n(C)c2)s1 (stereo not given)	3.36
CC1CCC(O)(CSc2nnnn2C2CC2)CC1 (stereo not given)	6.07
Cc1ccc(Br)cc1C(=O)Nc1cc(C(N)=O)n(C)c1	0.519
CC(C)(C)CN(CCC#N)C(=O)c1cccc(CN2CCCC2)c1	7.06
CC(NC(=O)NC1CCN(Cc2ccncc2)CC1)c1ccccc1F (stereo not given)	-3.35
CC(=O)Nc1ccc(CN2C[C@H]3CC[C@@H]2CN(c2ncccn2)C3)cc1	13
CN1CC(C(=O)NCCc2ccc3c(c2)OCO3)CC1=O (stereo not given)	3.69
COc1ccc2c(c1)CCCC2CC(=O)NCC(C)(C)C(=O)O (stereo not given)	0.926
Cc1cc(C)c2c(NCc3nncn3C3CCCCC3)ncnc2n1	-0.11
COc1ccc(C(=O)N2C[C@@H](O)[C@H](NCc3ncccc3C)C2)cc1	-3.45

SMILES	Percent Effect [%]
COc1ccc(S(=O)(=O)Nc2cccnc2-n2cncn2)c(C)c1	-5.19
Cn1cccc1CNCC1CCCn2cc(C(C)(C)C)nc21 (stereo not given)	-0.856
COc1ccccc1CN(Cc1nc(C)no1)C1CC1	6.47
COCCN(C)C[C@@H]1CN(c2cc(C)nc3ccccc23)C[C@@H]1CO	-6.62
O=C1C(N2CCOCC2)CCCN1Cc1cccc(C(F)(F)F)c1 (stereo not given)	5.78
Cc1cc(-c2cnc(N3CCN(C)CC3)nc2C(C)C)on1	16.2
CCc1cnc(N)nc1NCCC(=O)NC1CCCCC1	-4.74
CCc1nnc(CS(=O)(=O)c2ccc(C)cc2)n1C	6.29
CN(C)c1ccccc1C(=O)N1CCCC(c2cccc(C(=O)O)c2)C1 (stereo not given)	2.89
O=C(O)c1ccn(-c2ccc(NC(=O)c3ccccc3Cl)cc2)n1	5.04
Cc1noc(C)c1CC(=O)N[C@@H]1CC[C@@H](Oc2ccccc2)[C@@H]1O	5.13
Cc1ccc(-c2cc(CNC(=O)NC3CCCCNC3=O)on2)cc1 (stereo not given)	-0.304
O=C(c1ccccc1F)N1CCCC1Cn1c(=O)oc2ccccc21 (stereo not given)	10.9
Cc1cnccc1CNCc1ccc(OC23CCCN(CC2)C3)cc1 (stereo not given)	-10.2
CS(=O)(=O)NC(=O)c1ccn(-c2cccc(Br)c2)n1	2.69
O=S(=O)(c1cccnc1)N1CCCCC1CCN1CCOCC1 (stereo not given)	16.1
COc1ccc(C(=O)N2C[C@@H](O)[C@H](NCc3cnc(C)cn3)C2)cc1	-12.3
CCC1(CC)CC(=O)N(CC(O)c2cccc(F)c2)C1=O (stereo not given)	12.2
COc1ccc(-c2cc(C3CC3)c(C#N)c(N)n2)cc1F	9.02
COCC[C@]1(O)CCN(Cc2ccccn2)C[C@H]1C	5.38
